# GIRK2 activator: GIRK2 channel activators by thallium flux. P48051. HEK293 GIRK2/NPY4 cells, thallium flux fluorescence. activation (% efficacy), % for hits at 37.5 µM. 34,000 tested, under 10 active;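 active = primary screen hit, no activity in plain HEK293 cells, and in GIRK2-only cells above 5% efficacy rising with concentration; inactive = the rest, including fluorescent compounds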;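 note: efficacy is normalized control-subtracted fluorescence 15 s after thallium addition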
# GluA2 TARP mod: GluA2-stargazin AMPA receptor complex modulation; O88602+P19491; HEK293 GluA2+stargazin, membrane potential dye (FDSS), glutamate EC50; hits were called plate by plate, in both directions; calls only at 30 µM; hit rate 3.5% among 40,000;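 active = any of four per-well response measures lying three or more SD from its plate-wide compound average, in either direction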
# Calls only; – = inactive; · = not tested or not shown; + = active, no number. This excerpt belongs to a sample that is enriched for hits.
SMILES,GIRK2 activator,GluA2 TARP mod
Cc1ccnc(C(=O)Nc2ccncc2)n1,–,+
O=C(Cc1cccc2ccccc12)NCC1CCN(c2ncccn2)CC1,–,–
Cc1ccc(-c2nn(C)c(=O)c3ccccc23)cc1CNS(C)(=O)=O,·,–
COc1ccc(S(=O)(=O)CCC(=O)Nc2cc(C)cc(C)c2)cc1,–,–
COc1ccc(CNC(=O)C(=O)NCC2CCN(C(=O)c3ccncc3)CC2)cc1,–,–
Cc1cc(C)cc(OCC(O)CN2CCN(Cc3ccc4c(c3)OCO4)CC2)c1 (stereo unspecified),·,–
Cn1nc(CNC(=O)c2ccccc2C(=O)c2ccccc2)c2ccccc2c1=O,–,–
CNC(=O)CSc1nc(-c2ccccc2)c(NC(=O)CCc2ccccc2)s1,–,+
O=C(Cc1cccc2ccccc12)NCC1CCN(C(=O)COc2ccccc2)CC1,–,+
COc1cn(CC(=O)Nc2ccc([N+](=O)[O-])cc2)c(CSc2ccccc2)cc1=O,·,–
COc1ccc(-n2nnc3c(N4CCN(C(=O)C(C)C)CC4)ncnc32)cc1,·,–
Cc1nc(N2CCN(c3ccccc3F)CC2)c2c3c(sc2n1)CCCC3,·,–
Cc1ccc2nc3c(cc(C(=O)NCC(=O)OC(C)C)n3Cc3ccccc3)c(=O)n2c1,–,–
O=C(Nc1cc(-c2ccccc2)nn1CCO)c1ccco1,–,–
CCn1nc(C(=O)N=c2sc3cc(OC)ccc3n2CCSC)cc1C,–,·
CS(=O)(=O)Nc1cccc(NC(=O)COc2ccc3c(c2)C(=O)CC3)c1,–,–
COc1ccc(S(=O)(=O)N2CCCCCC2)c(C)c1C,·,–
CCc1ccc(Oc2cc(N3CCC(C(=O)NCCc4cccs4)CC3)ncn2)cc1,–,–
O=C(c1cccs1)N(C(=O)N1CCCCC1)c1ccc(Cl)cc1,·,+
Cc1ccsc1C(O)CNC(=O)Cn1c(=O)oc2ccccc21 (stereo unspecified),–,–
CCc1ccc(OCCOCC(O)CN2CCN(Cc3ccc4c(c3)OCO4)CC2)cc1 (stereo unspecified),·,+
COc1cccc(C(CNC(=O)c2cccc([N+](=O)[O-])c2C)N2CCOCC2)c1 (stereo unspecified),–,+
COc1ccc(F)cc1S(=O)(=O)N1CCCCCC1,·,–
CCCCn1c(=O)c2c(nc3n2CC(C)CN3c2ccccc2OC)n(C)c1=O (stereo unspecified),·,–
Cc1ccc(-c2cc(C(F)F)n3ncc(C(=O)N4CCC(C)CC4)c3n2)cc1,·,+
SMILES,GIRK2 activator,GluA2 TARP mod
Cc1cccc(Nc2ccc(N3CCN(C(=O)C4CCCO4)CC3)nn2)n1 (stereo unspecified),–,·
O=C(NCC(O)Cc1ccccc1)C(=O)NCC(F)(F)F (stereo unspecified),–,–
CSc1nn(CC(=O)Nc2cccc(Cl)c2)c(N)c1S(=O)(=O)c1ccccc1,·,+
Cc1ccnc(NC(=O)c2ccc(=O)n(Cc3cccc([N+](=O)[O-])c3)c2)c1,–,+
Cc1cc(C)n(-c2cc(C(C)C)nc3c(-c4ccccc4)c(C)nn23)n1,–,+
COC(=O)c1ccc(NC(=O)c2nnn(-c3ccccc3)c2C)cc1,–,–
COc1ccc(-c2csc(-n3nc(C)cc3NC(=O)c3ccccc3Cl)n2)cc1OC,–,·
O=C(Nc1nnc(-c2ccc(Br)s2)o1)c1cc(Cl)ccc1Cl,–,+
Cc1cnc2c(c1SCC(=O)N1CCCCC1)c(=O)n(C)c(=O)n2C,–,–
CSc1ccccc1NC(=O)Cn1nc(-n2cccn2)ccc1=O,–,–
O=C(CSc1nnc(-c2cccs2)o1)c1ccccc1,–,–
CCCCc1ccc(NC(=O)Cn2cnc3c(nnn3C)c2=O)cc1,–,–
CCn1c(=O)c2c(nc3oc(C)c(C)n32)n(C)c1=O,–,+
Cc1cc(C(=O)N2CCN(C)CC2)nn1CC(=O)N1CCc2ccccc21,–,–
O=C(NCC1CCN(C(=O)c2cccnc2)CC1)C(=O)Nc1ccc2c(c1)OCCO2,–,–
O=C(Nc1ccc2c(c1)C(=O)N1CCCCC1CCO2)c1cc(-c2ccccc2)on1 (stereo unspecified),–,–
COc1ccc(CNC(=O)c2sccc2S(=O)(=O)N2CCN(c3ccccc3F)CC2)cc1,–,·
Cc1ccccc1Cn1c(C2CC(=O)N(C(C)(C)C)C2)nc2ccccc21 (stereo unspecified),·,+
O=C(Nc1ccccc1[N+](=O)[O-])C1CCCN(c2ccc(-c3ccccc3)nn2)C1 (stereo unspecified),–,+
CC(=O)OC(Cn1nc(C)cc1C)Cn1c2ccccc2c2ccccc21 (stereo unspecified),–,–
